Composite z-score and z-score data for four molecules are collected here from PubChem BioAssay.

Active and inactive are the calls of the source. Unless noted, how the calls were made is not given here.

Assay [1] concerns Wnt5a (protein binding on small-molecule microarray). The assay is described as follows: Wnt5a binders on small-molecule microarray, primary screen, biophysical, 635/667 nm fluorescence (AID 1142).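 Further: fluorescence read at 667 nm with signal to noise per printed feature.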 The note with it: 635 nm fluorescence, higher = more signal.
Assay [2] in a line: cell viability in Huh7 cells, primary screen, cytotoxicity control for HCV replication inhibitor project, CellTiter-Glo luminescence, basal, 48 h (AID 1143).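 Further: Huh7 hepatoma cells carrying a hepatitis C replication reporter with no stimulus; test concentration not given here.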 The note with it: Huh7 HCV replicon, higher = more signal, called active from +8 up or from −8 down. (In general: ATP-based viability assays read luminescence as a measure of living cells.)
The nature of assay [3]: P. aeruginosa biofilm formation inhibitors, primary screen, PAO1 strain, BacTiter-Glo luminescence, LB-PBS (AID 1144). The note with it: 12 h, higher = more signal.
Assay [4] in a line: CREB reporter modulators without forskolin, primary screen, cell-based, PC12, CRE-LacZ reporter, unstimulated (AID 1145). The note with it: no forskolin, luminescence, 4.5 h, higher = more signal, called active from +8 up or from −8 down.
Assay [5] is described as follows: CREB reporter modulators under forskolin, primary screen, cell-based, PC12, CRE-LacZ reporter, forskolin-stimulated (AID 1146).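 Further: PC12 cells with 6xCRE LacZ reporter stimulated by forskolin 10 µM; beta-galactosidase reporter signal reflecting CREB driven transcription.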 As to conditions: luminescence, 4.5 h, higher = more signal, called active from +8 up or from −8 down.
Assay [6] concerns the target Streptavidin (Streptomyces avidinii) (UniProt P22629). Nature of the assay: streptavidin binders on small-molecule microarray, primary screen, artefact control for SMM compound annotation, biophysical, 635/667 nm fluorescence (AID 1147).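 Further: signal reflects streptavidin binding to arrayed compounds as a control protein.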 As to conditions: streptavidin binding, higher = more signal.
A short description of assay [7]: small-molecule binders of probe aInhba, primary screen, biochemical, small-molecule microarray, 635/667 nm fluorescence (AID 1148).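 Further: score merges 667nm spot fluorescence with signal-to-noise for antibody binding to printed compounds.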 As to conditions: higher = more signal.
Assay [8] addresses Torsin-1A (Homo sapiens) (UniProt O14656). Nature of the assay: torsin A binders from cell lysate, primary screen, small-molecule microarray, wild-type, 635/667 nm (AID 1149). As to conditions: COS7 hTOR1A-WT lysate, 635 nm fluorescence, higher = more signal.
Assay [9] has the same target. The assay is described as follows: small-molecule binders of mutant TOR1A in lysate, primary screen, cell lysate, small-molecule microarray, COS7 lysate, 635/667 nm fluorescence (AID 1150).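 Further: score pools 667 nm emission and signal to noise measuring lysate protein binding.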 As to conditions: COS7 hTOR1A mutant lysate, 635 nm fluorescence, higher = more signal.
The test system of assay [10] is Sonic hedgehog protein (Shh). The assay is described as follows: small-molecule binders of Shh protein, primary screen, biochemical, small-molecule microarray, 635/667 nm fluorescence (AID 1151).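 Further: Shh protein binding to compounds spotted on small-molecule microarray slides; score combines spot fluorescence intensity with signal-to-noise across triplicate slides.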 As to conditions: small-molecule microarray binding, 635 nm fluorescence; higher = more signal.
Assay [11] can be described thus: E. coli DRC41 culture turbidity changes, primary screen, E. coli filamentation inducer project, strain DRC41, OD650, 48 h (AID 1152).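 Further: E. coli MC1000 strain DRC41 lacking acrAB efflux pump and sulA.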 As to conditions: E. coli DRC41 (acrAB sulA), higher = more signal, called active from +8 up or from −8 down.
A short description of assay [12]: small-molecule binders of probe aLefty1, primary screen, biochemical, small-molecule microarray, 635/667 nm fluorescence (AID 1153).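 Further: score merges spot fluorescence with signal-to-noise ratio from the scanned slide images.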 The note with it: higher = more signal.
The nature of assay [13]: PSAC antagonists in infected red cells, primary screen, cell-based, P. falciparum Indochina, OD700, 1 h (AID 1154). As to conditions: P. falciparum Indochina infected RBC osmotic lysis, higher = more signal, called active from +8 up or from −8 down.
Assay [14] can be described thus: PSAC antagonists in infected red cells, primary screen, cell-based, P. falciparum Indochina, OD700, 2 h (AID 1155).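 Further: lysis reports solute entry through the parasite surface anion channel PSAC; channel blockers reduce lysis of infected cells.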 As to conditions: P. falciparum Indochina infected erythrocytes, osmotic lysis OD700; higher = more signal, called active from +8 up or from −8 down.
Assay [15] in a line: osmotic lysis modulators in infected erythrocytes, primary screen, PSAC antagonist project, cell-based, P. falciparum Indochina, OD700, 3 h (AID 1156). The note with it: higher = more signal, called active from +8 up or from −8 down.
Assay [16] can be described thus: PSAC antagonists in infected red cells, primary screen, cell-based, P. falciparum Indochina, OD700, 18 h (AID 1157). The note with it: P. falciparum Indochina infected erythrocytes, osmotic lysis OD700, 18 h; higher = more signal, called active from +8 up or from −8 down.
Assay [17] is described as follows: modulators of S6 phosphorylation in cells, primary screen, cell-based, A549, cytoblot, luminescence, serum-stimulated (AID 1158).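 Further: serum-stimulated A549 lung adenocarcinoma cells; signal is phosphorylated S6 detected by cytoblot immunostaining with HRP secondary.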 As to conditions: A549 phospho-S6 cytoblot, 5 h, higher = more signal.
Assay [18] deals with NADPH oxidase 2 (Homo sapiens) (UniProt P04839). Nature of the assay: NOX2-dependent H2O2 signal modulators, primary screen, NOX inhibitor project, cell-based, HEK293-NOX2, PMA-stimulated, Amplex Red fluorescence (AID 1159). Further: test concentration not given here. As to conditions: 45 min, higher = more signal, called active from +8 up or from −8 down.
NADPH oxidase 2 (Homo sapiens), sequence (P04839 whole entry, looked up): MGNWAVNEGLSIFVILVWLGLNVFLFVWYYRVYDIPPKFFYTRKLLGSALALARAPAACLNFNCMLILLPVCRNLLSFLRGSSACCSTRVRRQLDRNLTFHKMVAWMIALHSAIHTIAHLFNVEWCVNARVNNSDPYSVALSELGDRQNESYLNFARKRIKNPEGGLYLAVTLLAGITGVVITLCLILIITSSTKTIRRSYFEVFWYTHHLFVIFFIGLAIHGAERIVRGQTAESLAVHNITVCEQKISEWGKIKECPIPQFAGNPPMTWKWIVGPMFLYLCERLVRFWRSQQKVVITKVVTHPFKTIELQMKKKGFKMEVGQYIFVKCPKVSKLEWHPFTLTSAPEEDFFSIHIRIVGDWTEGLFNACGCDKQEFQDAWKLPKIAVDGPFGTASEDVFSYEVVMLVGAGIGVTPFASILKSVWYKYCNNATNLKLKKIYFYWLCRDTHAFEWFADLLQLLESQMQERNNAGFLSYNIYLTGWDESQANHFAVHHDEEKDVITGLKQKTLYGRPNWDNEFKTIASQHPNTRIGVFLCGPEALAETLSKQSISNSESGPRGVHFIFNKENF
Assay [19] deals with NADPH oxidase 4 (Homo sapiens) (UniProt Q9NPH5). The assay is described as follows: NOX4-dependent H2O2 signal modulators, primary screen, NOX inhibitor project, cell-based, HEK293-NOX4, tetracycline-induced, Amplex Red fluorescence (AID 1160). As to conditions: 45 min, higher = more signal, called active from +8 up or from −8 down.
NADPH oxidase 4 (Homo sapiens), sequence (Q9NPH5 whole entry, looked up): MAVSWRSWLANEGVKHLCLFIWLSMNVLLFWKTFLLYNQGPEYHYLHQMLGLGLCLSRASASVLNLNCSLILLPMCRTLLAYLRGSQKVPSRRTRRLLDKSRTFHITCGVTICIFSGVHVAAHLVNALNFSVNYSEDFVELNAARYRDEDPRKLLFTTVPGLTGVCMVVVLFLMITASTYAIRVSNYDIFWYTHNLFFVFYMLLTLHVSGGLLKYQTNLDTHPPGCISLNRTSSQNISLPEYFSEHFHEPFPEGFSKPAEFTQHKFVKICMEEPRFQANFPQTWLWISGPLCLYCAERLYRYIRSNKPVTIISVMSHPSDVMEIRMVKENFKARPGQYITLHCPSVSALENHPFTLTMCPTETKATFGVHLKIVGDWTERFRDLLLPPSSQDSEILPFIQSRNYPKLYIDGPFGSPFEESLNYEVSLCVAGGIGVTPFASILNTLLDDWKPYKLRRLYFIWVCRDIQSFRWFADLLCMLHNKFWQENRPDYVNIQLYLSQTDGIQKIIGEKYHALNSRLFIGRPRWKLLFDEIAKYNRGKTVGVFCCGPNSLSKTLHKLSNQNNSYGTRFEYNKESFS
The target of assay [20] is NADPH oxidase 5 (Homo sapiens) (UniProt Q96PH1). The assay is described as follows: NOX5-dependent H2O2 signal modulators, primary screen, NOX inhibitor project, cell-based, HEK293-NOX5, Amplex Red fluorescence (AID 1161). The note with it: HEK293-NOX5, ionomycin, 45 min, higher = more signal.
NADPH oxidase 5 (Homo sapiens), sequence (Q96PH1 whole entry, looked up): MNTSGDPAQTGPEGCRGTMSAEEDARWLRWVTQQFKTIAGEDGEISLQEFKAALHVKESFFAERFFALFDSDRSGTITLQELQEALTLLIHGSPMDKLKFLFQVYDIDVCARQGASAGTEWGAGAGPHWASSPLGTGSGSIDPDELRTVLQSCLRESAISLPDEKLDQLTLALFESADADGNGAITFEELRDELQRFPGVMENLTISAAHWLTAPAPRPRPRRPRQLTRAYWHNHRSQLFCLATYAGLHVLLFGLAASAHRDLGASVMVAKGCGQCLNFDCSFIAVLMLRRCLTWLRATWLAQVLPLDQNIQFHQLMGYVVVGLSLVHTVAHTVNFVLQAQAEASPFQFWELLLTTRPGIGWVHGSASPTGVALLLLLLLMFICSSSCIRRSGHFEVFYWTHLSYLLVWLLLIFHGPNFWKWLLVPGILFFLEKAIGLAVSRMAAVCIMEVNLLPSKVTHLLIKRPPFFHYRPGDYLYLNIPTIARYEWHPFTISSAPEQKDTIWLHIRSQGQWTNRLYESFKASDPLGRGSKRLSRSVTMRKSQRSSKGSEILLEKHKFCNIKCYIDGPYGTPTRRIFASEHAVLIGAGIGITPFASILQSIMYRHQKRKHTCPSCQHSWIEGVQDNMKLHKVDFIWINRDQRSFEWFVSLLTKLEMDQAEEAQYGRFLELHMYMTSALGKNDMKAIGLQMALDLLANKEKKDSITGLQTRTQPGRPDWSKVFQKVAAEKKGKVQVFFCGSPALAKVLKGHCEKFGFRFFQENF

Torsin-1A (Homo sapiens), sequence (O14656 whole entry, looked up): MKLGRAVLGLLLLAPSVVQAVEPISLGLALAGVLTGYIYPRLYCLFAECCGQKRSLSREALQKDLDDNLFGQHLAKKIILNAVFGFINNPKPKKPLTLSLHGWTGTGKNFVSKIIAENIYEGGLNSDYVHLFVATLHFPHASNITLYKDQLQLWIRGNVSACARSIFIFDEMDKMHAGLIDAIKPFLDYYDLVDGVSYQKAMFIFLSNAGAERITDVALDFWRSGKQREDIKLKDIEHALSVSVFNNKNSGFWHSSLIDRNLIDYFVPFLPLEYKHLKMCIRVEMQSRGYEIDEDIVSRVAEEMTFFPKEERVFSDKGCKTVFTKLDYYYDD
Streptavidin (Streptomyces avidinii), sequence (P22629 whole entry, looked up): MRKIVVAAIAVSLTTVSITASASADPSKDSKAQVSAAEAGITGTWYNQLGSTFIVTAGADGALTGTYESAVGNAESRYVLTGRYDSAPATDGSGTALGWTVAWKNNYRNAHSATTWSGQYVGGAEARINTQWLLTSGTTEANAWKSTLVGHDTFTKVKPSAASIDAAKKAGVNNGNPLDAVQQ

Turning to `CC(C)C[C@H]1NC(=O)CNC(=O)[C@@]23C(=O)N[C@@H](Cc4ccccc4)C2[C@H](C)[C@@]2(C)O[C@H]2C3/C=C/C/C=C\CNC1=O` (stereo not given in full), the composite z-score in [1] was -0.0443; in [6], -0.185; in assay [7], -0.0719; with Torsin-1A (Homo sapiens) [8], -0.0633; with Torsin-1A (Homo sapiens) [9] it was 0.129; in assay [10] it was 1.93. This molecule also yielded a composite z-score in assay [12] of -0.103. The z-score was 0.0643 (inactive) in assay [2]; -0.0124 (inactive) in assay [3]; 0.483 (inactive) in [4]; 0.201 (inactive) in assay [5]; -0.592 (inactive) in [11]; 0.392 (inactive) in [13]. Besides, the z-score in [14] was 0.41 (inactive); in assay [15], -0.352 (inactive); in [16], -0.0621 (inactive); in [17], 0.662; in [18] it was 0.429 (inactive); in assay [19] it was 1.21 (inactive). In [20], the z-score is -0.495.
Take `CN(C)C(=O)[C@]1(CCS(=O)(=O)c2ccccc2)N=C(c2ccc(OCCCO)cc2)O[C@@H]1c1ccccc1CN=[N+]=[N-]`: the composite z-score in [1] is 0.485; in assay [6], 1.54; in [7] it was -0.0332; in the assay with Torsin-1A (Homo sapiens) [8], 0.408; with Torsin-1A (Homo sapiens) [9], 0.927; in [10] it was -0.405. In assay [12], this molecule had a composite z-score of 0.342. The z-score in assay [2] is -0.915 (inactive); in assay [3], -0.813 (inactive); in assay [4], 0.0686 (inactive); in assay [5] it was 0.236 (inactive); in [11], 0.0558 (inactive); in assay [13], 25.5 (active). Also, the z-score was 14.6 (active) in [14]; 1.47 (inactive) in assay [15]; 1.57 (inactive) in assay [16]; 0.131 in assay [17]; -0.163 (inactive) in [18]; 2.09 (inactive) in [19]. In addition, the z-score in assay [20] is -0.658.
In the case of `CN1C(=O)C2C=CC(C(O)c3cccs3)N(N(c3ccccc3)c3ccccc3)C2C1=O` (stereo not given), the composite z-score in assay [1] is -0.0276; in assay [6] it was 0.827; in assay [7], 0.0422; in the assay with Torsin-1A (Homo sapiens) [8] it was 1.75; with Torsin-1A (Homo sapiens) [9], 0.0109; in assay [10], -0.287. In [12], this molecule had a composite z-score of 0.25. Besides, the z-score was 0.114 (inactive) in [2]; -0.176 (inactive) in assay [3]; 1.21 (inactive) in [4]; -0.324 (inactive) in assay [5]; -0.822 (inactive) in [11]; 0.929 (inactive) in [13]. Besides, the z-score in assay [14] was 1 (inactive); in [15], 0.157 (inactive); in assay [16], 0.556 (inactive); in assay [17] it was -0.967; in [18], -0.915 (inactive); in [19], -1.84 (inactive). Moreover, in assay [20], the z-score was -1.25.
For `C=CCNC(=O)[C@@H]1[C@H]2C(=O)O[C@H](c3ccccc3)[C@H](c3ccccc3)N2[C@H](c2ccc(O)cc2)[C@@]12C(=O)Nc1ccc(C#CC3=CCCCC3)cc12`, the composite z-score was 0.779 in assay [1]; 1.72 in assay [6]; 1.05 in assay [7]; 0.857 with Torsin-1A (Homo sapiens) [8]; 0.975 with Torsin-1A (Homo sapiens) [9]; 2.03 in assay [10]. Also, the composite z-score in assay [12] worked out at 1.56. The z-score was -4.01 (inactive) in assay [2]; -0.909 (inactive) in assay [3]; 0.119 (inactive) in assay [4]; -0.679 (inactive) in assay [5]; -0.396 (inactive) in assay [11]; 1.71 (inactive) in assay [13]. In addition, the z-score in assay [14] was 0.959 (inactive); in assay [15] it was -0.587 (inactive); in assay [16] it was 1.08 (inactive); in [17] it was -0.424; in assay [18], 1.51 (inactive); in [19], 0.391 (inactive). The same molecule returned a z-score in [20] of 0.578.
